# The campaign covered roughly 2,100 compounds. About 650 (31%) were called active. Roughly 16% stayed inconclusive and do not appear here. The call rests on the fitted dose curve; in most records, active means well fitted inhibition curve with a large enough effect; inconclusive means small, poorly fitted or top-dose-only effect; inactive means flat fitted curve, though single readings scatter. This is one part of the list.
# Assay: qHTS for inhibitors of Vif-A3G interactions: Cherry picks; further: nearly all actives have a fitted effect of over 80% in size; on activity, negative = fluorescence increase: % of control where 0% means no effect
# Conditions: HeLa A3G-eYFP + Vif (tagged APOBEC3G with the HIV-1 protein that degrades it), 24 h; Potency: eYFP fluorescence increase; series mostly up to 36.9 µM; activity, negative = fluorescence increase: at the top concentration
# Method in brief: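 HeLa cells stably expressing A3G-eYFP and Vif, cultured overnight then exposed to compounds at several concentrations for 24 hours at 37 C, 5% CO2; cellular yellow fluorescence (488 nm ex, 500-530 nm em) imaged on Acumen, MG132 positive control.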
# Potency means the concentration at half of the fitted maximal effect.
Structure (SMILES),"activity, negative = fluorescence increase",Potency
CCC(C)Sc1ccc(-c2nc3cc(C)ccn3c2NC2CCCCC2)cc1 (stereo not drawn),-1.53% [at 46.1 µM] (inactive),–
COc1ccccc1N(C)S(=O)(=O)c1ccc(C(=O)OCC(=O)N2CCC2)cc1,-5.51% (inactive),–
CCOC(=O)c1ccc(NC(=S)Nc2cccc(C)n2)cc1,3.99% [at 46.1 µM] (inactive),–
O=C1OC(/C(=C\Nc2cc(Cl)ccc2O)[N+](=O)[O-])c2ccccc21 (stereo not drawn),-18.2% (inactive),–
CN1CCN(c2nc3ccccc3nc2NS(=O)(=O)c2ccc(Br)cc2)CC1,6.19% [at 46.1 µM] (inactive),–
CC(NC1=CC(=O)c2cccnc2C1=O)C(O)c1ccccc1 (stereo not drawn),-0.502% (inactive),–
O=c1c2ccccc2nc(/C=C/c2ccc([N+](=O)[O-])o2)n1CCCO,–,18.4 µM (active)
O=C(Cc1cc2ccccc2o1)NCc1ccc(F)cc1,-2.9% (inactive),–
CN1C2CCC1/C(=C/c1cccn1C)C(=O)/C2=C\c1cccn1C,–,18.4 µM (active)
CC(=Nc1ccccc1)C1=C(O)C(Cc2ccccc2)NC1=O (stereo not drawn),-18.4% (inactive),–
Cc1cc2nc3c(=O)n(C4CCCCC4)c(=O)[nH]c3nc2cc1N,–,16.4 µM (active)
O=C(Cn1ncc(Cl)c(Cl)c1=O)NC(=O)NC1CCCCC1,0.0571% (inactive),–
Cc1cccc(Nc2nc(N)nc(-c3oc4ccccc4c3C)n2)c1,1.73% (inactive),–
CC(=O)Nc1cccc(-c2ccnc3c2CC(C(=O)Nc2cccc(N(C)C)c2)O3)c1 (stereo not drawn),-3.68% (inactive),–
CCn1cc(/C=C/c2cc[n+](C)cc2)c2ccccc21,–,1.77 µM (active)
Cn1cc(/C=C/c2ccnc3ccccc23)c2ccccc21,–,23.1 µM (active)
CN(C)c1ccc(C=Cc2nccc3ccccc23)cc1,–,17.7 µM (active)
CCN(CC)c1ccc2c(c1)OC(N)=C(C#N)C2c1cccnc1 (stereo not drawn),–,17.7 µM (active)
Cc1ccc(Cl)cc1NC(=O)Nc1cn(CC(C)C)c(=O)c2ccccc12,0.562% [at 46.1 µM] (inactive),–
N#Cc1c(NC(=O)/C=C/C(=O)O)sc2c1CCN(Cc1ccccc1)C2,-27.1% [at 46.1 µM] (inactive),–
CSc1nsc(/C=C/Nc2ccc(F)cc2)c1C#N,4.62% [at 46.1 µM] (inactive),–
Cc1ccc(C(=O)Nc2sc(Cc3ccc4c(c3)OCO4)c(C)c2C(N)=O)cc1,-26.3% [at 46.1 µM] (inactive),–
O=[N+]([O-])c1ccc(C2=Nc3cc(Cl)ccc3OC2)cc1,–,29.1 µM (active)
COC(=O)c1sc(N)c(C(=O)OC)c1COC(=O)c1c(C)noc1C,-2.04% (inactive),–
O=C(CN1c2ccccc2Sc2ccccc21)NNC(=O)Nc1cccc(Cl)c1,-2.17% (inactive),–
C[C@]12CCC[C@H](O1)c1c(cc3c(c1O)C(=O)c1c(O)cc(O)cc1C3=O)O2,–,13 µM (active)

Structure (SMILES),"activity, negative = fluorescence increase",Potency
COc1cc(/C=C2\SC(=Nc3cccnc3)NC2=O)cc(OC)c1OC,-29.3% [at 46.1 µM] (inactive),–
O=[N+]([O-])c1ccc(N/N=C/c2c[nH]c3ccccc23)cc1,–,11.6 µM (active)
COc1ccc2c(c1)/C(=C\c1cccc(/C=C3/C(=O)Nc4ccc(OC)cc43)n1)C(=O)N2,0.897% (inactive),–
CCOC(=O)c1ccc(NC(=O)CSc2nc(-c3cccs3)cc(C(F)(F)F)c2C#N)cc1,–,20.6 µM (active)
CCN1CCc2c(sc(-n3cccc3)c2C(C)NC(=O)Nc2ccc(C(=O)OC)cc2)C1 (stereo not drawn),10.3% [at 46.1 µM] (inactive),–
COc1ccccc1NS(=O)(=O)c1cc([N+](=O)[O-])ccc1N/N=C/c1c(C)[nH]c2ccccc12,–,2.8 µM (active)
Cn1c(=O)c2cc(NC(=O)NCc3ccccc3)ccc2n1C/C=C/c1ccccc1,-4.85% (inactive),–
CC1(C)Cc2nc3sc4c(=O)n(CC(=O)NCc5ccccc5)cnc4c3cc2CO1,-5.27% (inactive),–
CCN(CC)c1nc2cc(OC)ccc2cc1C#N,6.08% [at 46.1 µM] (inactive),–
C(=C\c1c[nH]c2ccccc12)/c1ccc2ccccc2n1,–,18.4 µM (active)
Cc1c(Cl)cccc1NC(=O)c1oc2ccc(S(=O)(=O)N3CCC4(CC3)OCCO4)cc2c1C,-4.65% [at 46.1 µM] (inactive),–
Clc1ccc(-c2csc3ncnc(Sc4nnnn4C4CC4)c23)cc1,-1.71% [at 46.1 µM] (inactive),–
O=C(CSc1nc2ccc(Nc3nc(N4CCOCC4)nc(N4CCOCC4)n3)cc2s1)Nc1ccccc1F,–,5.8 µM (active)
O=C1CCCN1c1ccc(S(=O)(=O)Nc2ccc3c(c2)OCCO3)cc1,-8.96% (inactive),–
COc1ccccc1CCC(=O)Nc1ccc2c(c1)c(=O)n(C)n2Cc1ccc(F)cc1,1.23% (inactive),–
CNc1cncc(-c2cc(C)c(O)c(C)c2)n1,-3.27% (inactive),–
Cc1cc(C(=O)N/N=C/c2ccc(C)o2)c2ccccc2n1,-9.53% (inactive),–
N#Cc1c(C(F)(F)F)cc(-c2ccco2)nc1SCc1ccccn1,–,16.4 µM (active)
CSc1ccc(/C=N/NC(=O)c2ccccc2Cl)cc1,-7% (inactive),–
Nc1c(C(=O)N/N=C/c2ccccc2Cl)oc2nc(-c3ccccc3)cc(-c3ccco3)c12,–,5.8 µM (active)
C/C(CC(=O)NCc1ccc(Cl)cc1)=N\NC(=O)COc1ccc(C)cc1Br,-1.44% (inactive),–
O=S(=O)(Nc1nc2ccccc2nc1N1CCc2ccccc2C1)c1ccc(Br)cc1,-16.9% [at 46.1 µM] (inactive),–
CCCNc1c(F)c(F)c2c(C)c3ccccc3nc2c1F,–,17.7 µM (active)
Oc1sc(C=Nc2ccccc2)c2ccccc12,–,16.4 µM (active)
c1ccc(N=Nc2ccc3cccccc2-3)cc1,-12.8% (inactive),–
CCOc1cc(/C=C2/SC(=S)N(CC3CCCO3)C2=O)ccc1O (stereo not drawn),–,20.6 µM (active)

Structure (SMILES),"activity, negative = fluorescence increase",Potency
CCOc1ccc(-c2cc(C(=O)N/N=C(\C)c3cccnc3)c3ccccc3n2)cc1,-5.98% (inactive),–
Cc1ccc(-c2cc(C(=O)N/N=C/C(Br)=C/c3ccccc3)n[nH]2)o1,-8.76% (inactive),–
Cc1cccc(OCCOc2ccccc2C=C(C#N)C#N)c1,-1.93% (inactive),–
CCOc1c(Cl)cc(/C=N/NC(N)=S)cc1OC,-10.8% [at 46.1 µM] (inactive),–
CCOc1cc(/C=C(/C#N)C(=O)Nc2ccc(O)cc2)cc(Br)c1O,–,15.8 µM (active)
CCCCn1c(N)c(N(Cc2ccccc2OC)C(=O)c2ccc([N+](=O)[O-])s2)c(=O)[nH]c1=O,-21.6% [at 46.1 µM] (inactive),–
O=c1oc2cc(O)ccc2cc1-c1nc(-c2ccc(Cl)c(Cl)c2)cs1,–,1.84 µM (active)
O=C(N/N=C/c1ccc([N+](=O)[O-])o1)c1sc2ccccc2c1Cl,–,18.4 µM (active)
N#C/C(=C\c1ccc(C(=O)O)cc1)c1nc2sc3c(c2c(=O)[nH]1)CCCC3,-12.3% [at 46.1 µM] (inactive),–
OCCCn1c(C2CCCN2c2nc(-c3ccc(Cl)cc3)cs2)nc2cc(Cl)c(Cl)cc21 (stereo not drawn),-8.45% [at 46.1 µM] (inactive),–
S=C(Nc1ccccc1)N1CCn2c1nc1ccccc12,-1.43% (inactive),–
CN(C)c1ccc(C=C2SC(=S)N(Cc3ccco3)C2=O)cc1,–,2.8 µM (active)
Cn1c(=O)c2cc(NC(=O)NCc3ccc(F)cc3)ccc2n1C/C=C/c1ccccc1,0.546% (inactive),–
O=C(/C=C/c1ccc(Cl)cc1)c1ccc([N+](=O)[O-])o1,-0.183% (inactive),–
COc1ccc(OC)c(Nc2ncnc3c2cnn3-c2cccc(Cl)c2)c1,-1.34% [at 46.1 µM] (inactive),–
COc1ccc2cc(-c3nc(Cl)c4c5c(sc4n3)CC(C)CC5)c(=O)oc2c1 (stereo not drawn),–,4.11 µM (active)
Cc1ccc2c(c1)sc(-c1ccc(N(C)C)cc1)[n+]2C,–,20.6 µM (active)
CC(CC(=O)Nc1ccc2c(c1)c(=O)n(C)n2-c1ccccc1)c1ccccc1 (stereo not drawn),-10.9% (inactive),–
Cc1cc(N/N=C/c2ccc(O)cc2O)nc(-n2nc(C)cc2C)n1,-1.47% (inactive),–
C[n+]1ccc(/C=C/c2c[nH]c3ccc(F)cc23)cc1,–,14.6 µM (active)
Cc1cccc2cc3c(N)c(C(=O)Nc4ccc(N5CCOCC5)cc4)sc3nc12,–,14 µM (active)
COc1cc(N2CCCC2)c(OC)cc1/C=C(/C#N)c1ccc(F)cc1,–,18.4 µM (active)
Cc1cc(/C=C2\SC(=S)N(C)C2=O)c(C)n1-c1ccc(O)cc1,–,20.6 µM (active)
COc1ccc(NC(=O)CSc2nc3c(oc4ccccc43)c(=O)n2Cc2ccco2)cc1Cl,–,14.6 µM (active)
N#Cc1c(C(F)(F)F)cc(-c2ccccc2)nc1SCc1nc(N)nc(N2CCOCC2)n1,–,8.2 µM (active)
CCn1cc2nc(SCC(=O)Nc3ccc(C)cc3C)n(Cc3ccc(C)cc3)c(=O)c2n1,-5.28% [at 46.1 µM] (inactive),–

Structure (SMILES),"activity, negative = fluorescence increase",Potency
CC#Cc1cc2c(cc1O)CCC1C2CCC2(C)C(O)CCC12 (stereo not drawn),-0.688% (inactive),–
Cc1ccc(NC(=O)Cn2ncc(Cl)c(Cl)c2=O)cc1S(=O)(=O)N1CCCCC1,-4% (inactive),–
Cc1cccc(C)c1NC(=S)NC(C)CCc1ccccc1 (stereo not drawn),8.84% [at 46.1 µM] (inactive),–
Cc1ccc2nc(NC(=O)CN(C)S(=O)(=O)c3cccc4nsnc34)sc2c1,-2.5% (inactive),–
CN[C@H]1CCc2cc(OC)c(OC)c(OC)c2-c2ccc(N(C)CC(OC)OC)c(=O)cc21,-9.29% (inactive),–
O=C(/C=C/c1cccs1)NCc1ccc2c(c1)OCO2,3.17% [at 46.1 µM] (inactive),–
Nc1c(C(=O)c2ccccc2)sc2nsc(SCCN3CCOCC3)c12,–,16.4 µM (active)
Cc1ccc(NC(=S)N=Nc2c(O)n(C)c3ccc(S(=O)(=O)N4CCOCC4)cc23)cc1,3.95% [at 46.1 µM] (inactive),–
CC1(C)COC(Cn2c3ccccc3c3ccccc32)O1 (stereo not drawn),-5.66% (inactive),–
CCCSc1nnc(N2C(=O)C(O)=C(C(=O)c3ccco3)C2c2ccccc2F)s1 (stereo not drawn),-1.17% [at 46.1 µM] (inactive),–
O=C(Cc1ccccc1)NCc1ccc(-n2cccc2)cc1,-1.88% (inactive),–
CCOc1ccc(Br)cc1C1C(C(=O)OC)=C(N)Oc2cc(N(C)C)ccc21 (stereo not drawn),-9.94% (inactive),–
CC(C)CN(CC(C)C)S(=O)(=O)c1ccc(C(=O)Nc2sc3c(c2C(N)=O)CCN(C(C)C)C3)cc1,–,18.4 µM (active)
CCOc1ccc(NC(=O)/C(C#N)=C/c2ccc(N3CCCC3)c(C)c2)cc1,–,6.51 µM (active)
Cc1cccc2[nH]cc(/C=C3/C=Nc4ccccc43)c12,–,18.4 µM (active)
CSc1nsc(/C=C/Nc2ccc(O)cc2C)c1C#N,–,20.6 µM (active)
Clc1ccsc1-c1csc(-c2cccnc2)n1,-3.28% (inactive),–
O=C(COc1ccc(C(=O)c2ccccc2)cc1)NCc1ccc(F)cc1,-5.5% (inactive),–
Cc1sc2nc(CSCC(=O)Nc3ccccc3C#N)[nH]c(=O)c2c1C,-16% [at 46.1 µM] (inactive),–
COc1ccc(NC(=O)C(NC(=O)/C=C\c2ccc3c(c2)OCO3)c2ccccc2)cc1 (stereo not drawn),-4.24% [at 46.1 µM] (inactive),–
Cc1c(C(=O)C(=O)N2CC=C(c3ccccc3)CC2)c2ccccc2n1C,-12.3% (inactive),–
S=C(Nc1cccc2ccccc12)NN1CCCCCC1,10.3% [at 46.1 µM] (inactive),–
COc1ccc(NC2=CC(=O)CC(c3ccccc3)C2)c(OC)c1 (stereo not drawn),0.141% (inactive),–
Cc1ccc(NC(=S)Nc2ccccn2)c(C)c1,7.06% [at 46.1 µM] (inactive),–
CCCC(=O)NC(c1ccc(OC)cc1)c1c(O)ccc2ccccc12 (stereo not drawn),-6.1% (inactive),–

# Reference: PubChem BioAssay AID651812 (National Center for Advancing Translational Sciences (NCATS), 2012)
